In article PMC12864922, “TDP-43 directly inhibits mRNA accumulation in neurites through modulation of mRNA stability”:
Over roughly 9,900 sequences, “r (bound/input frequency ratio)” has its median near 0.7; the highest 2% begin near 6.5. The sample holds the highest values, similar sequences and a random draw of the others, so the mix is not that of the screen.

B1: ENSMUSG00000058297.560|Spock2|93:97;225:231 (ssRNA)
RNA: GGGAGUUCUACAGUCCGACGAUCGCUUCGAUAUCCGCAUGCUAACCUGGGGGUGCAAAAGGAGAUUCAAGACAUCCGUACCAAGUCAGGCAGAGCUACCCGCUUCUCAGCCCGUGUCCCACUUAAAACCGUCCGAACACAAAUCACUGAGCUUAGAGUUAAACAUUGUGGUCAAGUGCUUGGGUUCCGUCUGUAGAUUUAAGUGCUGACGUUGUAUCUCUCAGUAAUUUUAGAUGUCUUUUAAAAAAUCUGAACAAGUGUUAGACCCCACACACCGUUGGUGGGCACUCAAGCAUCCCGUGGGCUCUUGCGGUCGCACUAGUGUGGAAUUCUCGGGUGUCAAGG
B2: ENSMUSG00000042529.275|Kcnj12 (ssRNA)
RNA: GGGAGUUCUACAGUCCGACGAUCGCUUCGAUAUCCGCAUGCUAUUACCUGCCACUCACCUCUCUAUCUAGUUGUCGAGUCUAGGGAAGGGCAGAGGGUGGGUCCUGGCCACUGGGUGCCACUGUGGGAGCCGGGGCACCUGUCAUUCUUUCUGAGUAGGUGGGCCUGUAUCCAGAGCAGGGUCUAGGGGCUCCUGCUCCCGGCUCAUCUCAGUGGCCUGAAGCAUUCAAAACUCUAGCCAGCCCCAUCCUCCUCCCUGCCAGAAUGGUCCAGUCCCUGGGCCCUGCUGGAGAGCAGCUCAAACCUCUUGCGGUCGCACUAGUGUGGAAUUCUCGGGUGUCAAGG
B3: ENSMUSG00000042529.296|Kcnj12 (ssRNA)
RNA: GGGAGUUCUACAGUCCGACGAUCGCUUCGAUAUCCGCAUGCUAUCCAGAGCAGGGUCUAGGGGCUCCUGCUCCCGGCUCAUCUCAGUGGCCUGAAGCAUUCAAAACUCUAGCCAGCCCCAUCCUCCUCCCUGCCAGAAUGGUCCAGUCCCUGGGCCCUGCUGGAGAGCAGCUCAAACUGCCUUUCAUCUCUGCCAAAGGCAGGCAGAUGCUGUAUUUUCAAAUUCUCCUGCCCUCUUUUCCCCUUUUUCCCUGUAUUUAUUUAUUGCUUGUGCUAAAGACCAAACUAGCCGCCCCCUUUAGUGCUCUUGCGGUCGCACUAGUGUGGAAUUCUCGGGUGUCAAGG
B4: ENSMUSG00000090935.16|Synj2bp (ssRNA)
RNA: GGGAGUUCUACAGUCCGACGAUCGCUUCGAUAUCCGCAUGCUAAUAUGAACGGACGGGUGGAUUAUUUAGUCACGGAGGAAGAGAUCAACCUGACGAGAGGACCUUCGGGUAAAUGGCCAAGAUCUGAAGAACCUGCUGCACCAAGAUGCUGUAGACCUCUUCCGUAAUGCGGGAUGUGCUGUGUCCCUGAGAGUACAGCACAGGUUACCAGUGCAGAAUGGACCUAUAGUACAUCGAGGUGAAGGAGAGCCAAGUGGAGUUCCUGUAGCUAUGGUGCUGCUACCAGUGUUUGCCCUCACCAUCUCUUGCGGUCGCACUAGUGUGGAAUUCUCGGGUGUCAAGG
B5: ENSMUSG00000061578.1096|Ksr2 (ssRNA)
RNA: GGGAGUUCUACAGUCCGACGAUCGCUUCGAUAUCCGCAUGCUAAGAAGGCUGGGGGAGCUUUCAGGGGUGUGGCCAGUUAUGUACAGAUGUGAAGCUGAGGUCUGAAGGAAAUGGAGGAAGUAGGAAGAUCAGACUGGUUGAAUUAGAAGUCUGUCACUCUAGGUGCUAAGUGACCUUGGACCCAGUCAGUUCUUGGAUUUCUGUUGUAGCCCAGGCUAGCCUCGAACCCUUGAUCCUCCUGUUCCUGGUAGAGAAACAGCCACUAAAUGGUGGGAUAGAAUGUGACUGCUCUAUCCCCGAUCCUCUUGCGGUCGCACUAGUGUGGAAUUCUCGGGUGUCAAGG
B6: ENSMUSG00000029636.193|Wasf3 (ssRNA)
RNA: GGGAGUUCUACAGUCCGACGAUCGCUUCGAUAUCCGCAUGCUAAGCCAGUUGCCCGGGCAGAGACCUGACUUCCCCUCUCCUGCCCUGAUCCUUUUUACCAAAUGGCGAUUCCAUAGUCCUGGCUGAGGCAGGGGCUCAAAGUCCAGUGUCUGCUUUGCAAUUCUGGAAGGACAGCUGCUUAUUUAAAUAAGUCUGUGAUAUCCGCAGGCUUGGGUUACAGGGAGGACCUUGCAGAGGGACCAGGACACUGCCUUCCCUUAGGUGCAUUAUUUACGUGGCCUGCAGCUCUUAAUAUCUCUCACCUCUUGCGGUCGCACUAGUGUGGAAUUCUCGGGUGUCAAGG
B7: ENSMUSG00000058297.31|Spock2 (ssRNA)
RNA: GGGAGUUCUACAGUCCGACGAUCGCUUCGAUAUCCGCAUGCUAACUUAGCAAAUGGAUCCGGAAGUCAGUGCGGAGGACCCUGGCUCCAGUGGGGGAGGACUGGGGAGUGUGGCUUGUGUGUAUGUGUGAUAUGAGAUGUGUGUGUAUGAUGUGAGAUGUGAGUGUGUGAUGUGAGAUGUGUGUAUGUGAGAUGUGUGUGUGUGUGUGUGUGUGUGUGAUGUGAGUCACCCAAAGGUCCCUAUGUUAUUGAUUUUCAAAUGCACACUUUCACACACAAGGAUACACUAACAGACCAAAAUCAACUCUUGCGGUCGCACUAGUGUGGAAUUCUCGGGUGUCAAGG
B8: ENSMUSG00000058297.30|Spock2 (ssRNA)
RNA: GGGAGUUCUACAGUCCGACGAUCGCUUCGAUAUCCGCAUGCUACAGGCAACUUAGCAAAUGGAUCCGGAAGUCAGUGCGGAGGACCCUGGCUCCAGUGGGGGAGGACUGGGGAGUGUGGCUUGUGUGUAUGUGUGAUAUGAGAUGUGUGUGUAUGAUGUGAGAUGUGAGUGUGUGAUGUGAGAUGUGUGUAUGUGAGAUGUGUGUGUGUGUGUGUGUGUGUGUGAUGUGAGUCACCCAAAGGUCCCUAUGUUAUUGAUUUUCAAAUGCACACUUUCACACACAAGGAUACACUAACAGACCAACUCUUGCGGUCGCACUAGUGUGGAAUUCUCGGGUGUCAAGG
B9: ENSMUSG00000058297.31|Spock2|65:69;73:86;95:106;120:126;135:144;150:175 (ssRNA)
RNA: GGGAGUUCUACAGUCCGACGAUCGCUUCGAUAUCCGCAUGCUAACUUAGCAAAUGGAUCCGGAAGUCAGUGCGGAGGACCCUGGCUCCAGUGGGGGAGGACUGGGGACACACGCUACACACAUACACACAUAUGAGAACACACACAUACAUGUGAGAUGUGACACACACAUGUGAGAACACACAUACUGAGAACACACACACACACACACACACACACAUGUGAGUCACCCAAAGGUCCCUAUGUUAUUGAUUUUCAAAUGCACACUUUCACACACAAGGAUACACUAACAGACCAAAAUCAACUCUUGCGGUCGCACUAGUGUGGAAUUCUCGGGUGUCAAGG

molecular target: TDP-43 (Homo sapiens, UniProt Q13148 1-414); assay: RNA Bind-n-Seq with designed 260-mer pool; 25 mM Tris-HCl, 150 mM KCl, 3 mM MgCl2, BSA (printed 500 mg/mL), 20 units/mL SUPERase IN; pH not stated; 500 nM RNA pool, 1 h, 4 C; TDP-43 5, 50, 500 nM; high values mean tight binding; conditions: protein: recombinant; tags: SBP (GST cleaved off with PreScission; pGEX-GST-SBP)
Sequence (Q13148 whole entry): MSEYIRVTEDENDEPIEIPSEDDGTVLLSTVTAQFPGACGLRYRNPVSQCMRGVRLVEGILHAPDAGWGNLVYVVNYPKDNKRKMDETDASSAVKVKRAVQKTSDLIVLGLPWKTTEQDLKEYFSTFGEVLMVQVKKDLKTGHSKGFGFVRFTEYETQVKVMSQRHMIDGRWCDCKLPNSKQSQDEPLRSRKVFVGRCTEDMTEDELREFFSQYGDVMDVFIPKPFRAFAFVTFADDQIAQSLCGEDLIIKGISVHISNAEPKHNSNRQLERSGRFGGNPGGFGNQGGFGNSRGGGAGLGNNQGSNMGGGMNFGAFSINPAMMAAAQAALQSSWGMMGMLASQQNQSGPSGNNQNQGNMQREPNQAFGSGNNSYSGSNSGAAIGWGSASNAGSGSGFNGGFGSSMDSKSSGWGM
Outline: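 Streptavidin beads captured recombinant SBP-tagged TDP-43 at 5, 50 or 500 nM, and the beads were incubated for 1 h at 4 °C with 500 nM of an in vitro-transcribed pool of 260-nt 3′ UTR oligos in 25 mM Tris-HCl, 150 mM KCl, 3 mM MgCl2, BSA and SUPERase IN. After washing, bound RNA was eluted with biotin, reverse transcribed, PCR-amplified and sequenced. Binding is reported as R, the mapped-read-normalized abundance of each oligo in the bound sample divided by its abundance in the input. Two independent protein batches served as duplicates.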

Binder | binding signal
B1 | 0.189 R (bound/input frequency ratio)
B2 | 0.367 R (bound/input frequency ratio)
B3 | 1.65 R (bound/input frequency ratio)
B4 | 0.983 R (bound/input frequency ratio)
B5 | 2.29 R (bound/input frequency ratio)
B6 | 0.437 R (bound/input frequency ratio)
B7 | 8.63 R (bound/input frequency ratio)
B8 | 8.87 R (bound/input frequency ratio)
B9 | 3.59 R (bound/input frequency ratio)
